Counter-ions that a name gives are not always drawn. Over roughly 1,000 compounds, “cFRET/donor change relative to DMSO, normalised to beta-lapachone positive control (supercomplex I-IV assembly)” has its median near 0.18; the lowest 2% begin near -1. The full list was thinned out, with the lowest values kept by preference.
These compounds were tested on C2C12 (NDUFB8-AcGFP / COX8A-DsRed-Monomer FRET reporter) (assay: cFRET/donor change relative to DMSO, normalised to beta-lapachone positive control (supercomplex I-IV assembly) (fraction of beta-lapachone effect); higher = more respiratory supercomplex assembly). Conditions: 40 µM; 24 h.
Description: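 Cells were treated with 40 uM compound for 24 h and imaged on an IN Cell Analyzer 6000. Corrected FRET was divided by donor signal (cFRET/donor) and measured in two replicate experiments. The score is (mean cFRET/donor of compound - mean DMSO) / (mean beta-lapachone 40 uM - mean DMSO). Compounds flagged for prominent cell death, abnormal morphology or decreased cell number were excluded.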

Compound	cFRET/donor change
O=c1n(CCCN2CCN(c3cccc(Cl)c3)CC2)nc2ccccn12 [Trazodone hydrochloride]	0.586
C=CC1=C(C)c2cc3[nH]c(cc4nc(cc5[nH]c(cc1n2)c(C)c5CCC(=O)O)C(CCC(=O)O)=C4C)c(C)c3C=C [Protoporphyrin IX disodium]	3.12
CCc1cccc(N(C)C(=N)Nc2cccc3ccccc23)c1	0.203
C[C@@H](c1ncncc1F)[C@](O)(Cn1cncn1)c1ccc(F)cc1F [Voriconazole]	0.181
Nc1ncnc2c1ncn2[C@@H]1O[C@H](COP(=O)(O)OP(=O)(O)OP(=O)(O)OP(=O)(O)OC[C@@H]2O[C@H](n3cnc4c(N)ncnc43)C(O)[C@@H]2O)[C@H](O)C1O (stereo partly specified) [P1,P4-Di(adenosine-5')tetraphosphate triammonium]	0.0746
CC[C@H]1OC(=O)[C@H](C)[C@@H](O[C@H]2C[C@@](C)(OC)[C@@H](O)[C@H](C)O2)[C@H](C)[C@@H](O[C@@H]2O[C@H](C)C[C@H](NC)[C@H]2O)[C@](C)(O)C[C@@H](C)CN(C)[C@H](C)[C@@H](O)[C@]1(C)O	0.325
C[C@H](CCC(=O)NCCS(=O)(=O)O)[C@H]1CC[C@H]2[C@@H]3[C@H](O)C[C@@H]4C[C@H](O)CC[C@]4(C)[C@H]3C[C@H](O)[C@]12C [Sodium Taurocholate hydrate]	0.0638
O=C1c2c(O)cc(O)cc2O[C@H](c2ccc(O)c(O)c2)[C@H]1O (racemic) [(±)-Taxifolin]	0.226
Clc1ccc(C(c2ccccc2Cl)C(Cl)Cl)cc1 (stereo unspecified) [1-(2-Chlorophenyl)-1-(4-chlorophenyl)-2,2-dichloroethane]	0.237
NCCC[C@](N)(C(=O)O)C(F)F (racemic) [DL-alpha-Difluoromethylornithine hydrochloride]	0.232
O=C(NOC[C@H](O)CO)c1ccc(F)c(F)c1Nc1ccc(I)cc1F	0.21
CCN(CC)CCCCNc1ncc2cc(-c3c(Cl)cccc3Cl)c(NC(=O)NC(C)(C)C)nc2n1	0.403
COC(=O)C(C)(N)Cc1ccc(O)cc1 (racemic) [alpha-Methyl-DL-tyrosine methyl ester hydrochloride]	0.302
NCC=CC(=O)O (stereo in doubt) [cis-4-Aminocrotonic acid]	0.532
NS(=O)(=O)C#Cc1ccccc1 [Pifithrin-mu]	0.551
C=C1C(=O)O[C@H]2[C@H]1CC/C(C)=C/CC[C@@]1(C)O[C@@H]21 [Parthenolide]	0.366
Cc1c(-c2ccc(-c3ccccc3F)cc2)nc2ccc(F)cc2c1C(=O)O [Brequinar sodium salt hydrate]	0.431
Nc1ccc(CCNc2ncnc3c2ncn3C2OC(CO)C(O)C2O)cc1 (stereo unspecified) [N6-2-(4-Aminophenyl)ethyladenosine]	0.338
CC(C)(NS(=O)(=O)c1ccc(Oc2ccc(F)cc2)cc1)C(=O)NO	0.196
Cn1cnc([N+](=O)[O-])c1Sc1ncnc2[nH]cnc12 [Azathioprine]	0.496
NCCCS(=O)(=O)O [3-Amino-1-propanesulfonic acid sodium]	-2.05
N[C@@H]1[C@H]2CN(c3nc4c(cc3F)c(=O)c(C(=O)O)cn4-c3ccc(F)cc3F)C[C@@H]12 [Trovafloxacin mesylate]	0.3
COc1ccc(/C=C/c2nc(NCCCN(C)C)c3ccccc3n2)cc1	0.418

Compound	cFRET/donor change
N[C@H](C(=O)O)[C@H](Cc1ccccc1)C(=O)O [L-Beta-threo-benzyl-aspartate]	-0.122
O=c1c(-c2ccc(O)cc2)coc2cc(O)ccc12 [Daidzein]	0.201
O=c1ccc2ccc(O)c(O)c2o1 [Daphnetin]	0.438
COc1ccc2c(c1)CC[C@@H]1[C@@H]2CC[C@]2(C)[C@@H](NCCCCCCN3C(=O)CCC3=O)CC[C@@H]12	0.325
COc1cc2nc(N3CCCN(C)CC3)nc(NC3CCN(Cc4ccccc4)CC3)c2cc1OC	0.186
N=C(N)c1ccc(OCCCCCOc2ccc(C(=N)N)cc2)cc1 [Pentamidine isethionate]	0.191
OC[C@H]1O[C@H]([S-])[C@H](O)[C@@H](O)[C@@H]1O.[Au+] [Aurothioglucose]	-0.0527
CN1CCC[C@@H]1Cc1c[nH]c2ccc(CCS(=O)(=O)c3ccccc3)cc12 [Eletriptan hydrobromide]	0.314
OC(CCN1CCCCC1)(c1ccccc1)C1CC2C=CC1C2 (stereo unspecified) [Biperiden hydrochloride]	0.472
CCN(CC)CCOc1ccc(Nc2ncc3cc(-c4c(Cl)cccc4Cl)c(=O)n(C)c3n2)cc1	-5.45
Nc1nc2ccc(Cl)cc2n2c(-c3ccccc3)nnc12	-1.23
C=C(c1ccc(C(=O)O)cc1)c1cc2c(cc1C)C(C)(C)CCC2(C)C [Bexarotene]	0.499
O=C(Nc1cc(C(F)(F)F)cc(C(F)(F)F)c1)Nc1c(Br)cc(Br)cc1-c1nn[nH]n1	1.37
CCCOc1ccccc1-c1nc2[nH]nnc2c(=O)[nH]1 [Zaprinast]	0.225
COc1ccc2cccc(CCNC(C)=O)c2c1 [Agomelatine]	0.0655
NC(N)=NC(=O)c1nc(Cl)c(N2CCCCCC2)nc1N [5-(N,N-hexamethylene)amiloride]	0.351
CC(C)[N+]1(C)[C@@H]2CC[C@H]1C[C@@H](OC(=O)C(CO)c1ccccc1)C2 (stereo partly specified) [Ipratropium bromide]	0.299
NS(=O)(=O)c1nn2cc(-c3ccccc3)nc2s1	-0.298
CCCc1nn(C)c2c(=O)[nH]c(-c3cc(S(=O)(=O)N4CCN(C)CC4)ccc3OCC)nc12 [Sildenafil citrate salt]	0.123
C[C@@H](O)[C@H]1C(=O)N2C(C(=O)O)=C(SCCNC=N)C[C@H]12 [Imipenem monohydrate]	0.461
Nc1ccc(-c2ccc3ccccc3n2)cc1 [BF-170 hydrochloride]	-0.429
Nc1ccc(-c2nc3ccc(-c4nc5ccc(N)cc5[nH]4)cc3[nH]2)cc1	-0.494
CN1CCN(CCCN2c3ccccc3Sc3ccc(C(F)(F)F)cc32)CC1 [Trifluoperazine dihydrochloride]	0.794

Compound	cFRET/donor change
O=c1ccc2c(OCCCCc3ccccc3)c3ccoc3cc2o1 [Psora-4]	0.396
CC1=C(C(=O)O)N2C(=O)[C@@H](NC(=O)[C@H](N)c3ccccc3)[C@H]2SC1 [Cephalexin hydrate]	0.038
CC(C)(C=O)Cc1cc(C(C)(C)C)c(O)c(C(C)(C)C)c1	0.29
O=C1OC(=O)[C@H]2[C@@H]1[C@@H]1CC[C@H]2O1 [Norcantharidin]	0.251
CN1Cc2sccc2C(c2ccc(O)c(O)c2)C1 (stereo unspecified)	0.596
CCOc1nc2cccc(C(=O)OC(C)OC(=O)OC3CCCCC3)c2n1Cc1ccc(-c2ccccc2-c2nn[nH]n2)cc1 (stereo unspecified) [Candesartan cilexetil]	0.942
COc1cccc(OC)c1-c1cc(C(=O)NC2(C(=O)O)C3CC4CC(C3)CC2C4)nn1-c1ccc(C(=O)N(C)CCCN(C)C)cc1C(C)C (stereo unspecified)	0.153
Oc1cc2c(c(Cl)c1O)CCNCC2c1ccccc1 (racemic) [(±)-6-Chloro-PB hydrobromide]	2.85
Cc1cn([C@H]2C[C@H](N=[N+]=[N-])[C@@H](CO)O2)c(=O)[nH]c1=O [3'-Azido-3'-deoxythymidine]	-0.184
Nc1cc2c(ncn2CCOCP(=O)(O)O)c(=O)[nH]1 [PMEG hydrate]	0.0365
COc1ccc(Br)cc1S(=O)(=O)NC(=O)/C=C/c1ccccc1Cc1ccc2ccccc2c1	0.583
CCCCC1(C2CCCC2)Cc2cc(OCC(=O)O)c(Cl)c(Cl)c2C1=O (stereo in doubt) [R(+)-Butylindazone]	0.322
COc1cccc2c1[C@@H]1CN(CCCCn3c(=O)[nH]c4c(sc5ncc(-c6ccccc6)nc54)c3=O)C[C@@H]1CO2 [Fiduxosin hydrochloride]	-1.25
O=C(Nc1cccnc1)N1CCC(Cc2cccc(Oc3ccc(C(F)(F)F)cn3)c2)CC1 [PF 3845 hydrate]	0.494
N=c1ccn2c(n1)O[C@H]1[C@H](O)[C@@H](CO)O[C@H]12 [Ancitabine hydrochloride]	-0.0397
Clc1ccc2c(c1)N=C(N1CCNCC1)c1ccccc1N2 [N-Desmethylclozapine]	0.316
Nc1nc(=O)c(Br)c(-c2ccccc2)[nH]1 [Bropirimine]	-0.0226
O=c1cc(-c2ccc(O)cc2)oc2cc(O)cc(O)c12 [Apigenin]	-1.74
NC(=S)c1ccc[n+]([C@@H]2O[C@@H](COP(=O)([O-])OP(=O)(O)OC[C@H]3O[C@@H](n4cnc5c(N)ncnc54)C(OP(=O)(O)O)[C@H]3O)C(O)C2O)c1 (stereo partly specified) [Thio-NADP sodium]	-0.317
COc1cc2ncnc(Nc3cccc(Cl)c3)c2cc1OC [Tyrphostin AG 1478]	0.19
C=C1C[C@@]23CC[C@H]4[C@@](C)(CCC[C@@]4(C)C(=O)O[C@@H]4O[C@H](CO)[C@@H](O)[C@H](O)[C@H]4O)[C@@H]2CC[C@]1(O[C@@H]1O[C@H](CO)[C@@H](O)[C@H](O)[C@H]1O[C@@H]1O[C@H](CO)[C@@H](O)[C@H](O)[C@H]1O)C3 [Stevioside]	0.0782
CC(N)=NCCCC[C@H](N)C(=O)O [L-N6-(1-Iminoethyl)lysine hydrochloride]	-0.0938
O=c1cc(-c2ccccc2)[nH]c2nc(Cl)ccc12 [7-Chloro-4-hydroxy-2-phenyl-1,8-naphthyridine]	-1.98

Compound	cFRET/donor change
Cc1cc2c(cc1Cl)N(C(=O)Nc1cccc3ncccc13)CC2	-0.136
O=C(Nc1ccc2[nH]ncc2c1)C1CCC1 [Rhodblock 6]	0.156
O=Nc1ccc2oc(=O)ccc2c1 [6-Nitroso-1,2-benzopyrone]	-1.07
Cc1cc2c(cc1Cl)N(C(=O)Nc1ccc(Oc3cccnc3C)nc1)CC2	-1.37
CN(C)C(=O)[C@H](O)[C@H](Cc1ccccc1)NC(=O)c1cc2cc(Cl)ccc2[nH]1	0.332
COc1ccc(-c2cc(=O)c3c(O)c(OC)c(OC)cc3o2)cc1O [Eupatorin]	0.395
CC(C)NCC(O)c1ccc(O)c(O)c1 (single isomer, unassigned; (-)) [(-)-Isoproterenol hydrochloride]	0.53
OCCN1CCN(CCCN2c3ccccc3Sc3ccc(Cl)cc32)CC1 [Perphenazine]	0.48
O=C(CCCCCN1CCN(c2ccccc2-c2ccccc2)CC1)NC1CCCc2ccccc21 (stereo unspecified) [LP 12 hydrochloride hydrate]	1.51
COC(=O)C1=C(C)NC(C)=C(C(=O)OC2CCCN(Cc3ccccc3)C2)C1c1cccc([N+](=O)[O-])c1 (stereo unspecified) [Benidipine hydrochloride]	0.367
CN1C2CCCC1CC(NC(=O)c1nn(C)c3ccccc13)C2 (stereo unspecified) [Granisetron hydrochloride]	0.333
NS(=O)(=O)c1ccc(-n2nc(C(F)(F)F)cc2-c2ccc(Cl)cc2)cc1	0.219
CN(CCCOc1ccc(Cc2ccccc2)cc1)CCC(=O)O	0.52
Cc1ccc(S(=O)(=O)/C=C/C#N)cc1	0.324
C[C@H](c1ccc(F)cc1CCCC(=O)O)N(c1cc(F)ccc1F)S(=O)(=O)c1ccc(Cl)cc1	0.476
Cc1[nH]c(=O)c(C#N)cc1-c1ccc2nccn2c1 [Olprinone hydrochloride]	0.211
c1ccc(C(NCCNC(c2ccccc2)c2ccccc2)c2ccccc2)cc1	0.0957
CCOC(=O)[C@@H](N)Cc1ccc(O)c(O)c1 [L-Dopa ethyl ester]	-0.101
O=C1c2c(O)ccc(O)c2C(=O)c2c(NCCNCCO)ccc(NCCNCCO)c21 [Mitoxantrone]	0.111
CC(=O)NC[C@H]1CN(c2ccc(N3CCOCC3)c(F)c2)C(=O)O1 [Linezolid]	0.372
COCCOc1cc2nc[nH]c(=O)c2cc1OCCOC	0.343
CCCCS(=O)(=O)N[C@@H](Cc1ccc(OCCCCC2CCNCC2)cc1)C(=O)O [Tirofiban hydrochloride monohydrate]	0.174

Source: the supplement of paper PMC9877034
